Here are results for 40 compounds from PubChem BioAssay (EPA / NIEHS).

Active and inactive are the calls of the source. Rule for the calls: active = hit-call score of the fitted dose curve at least 0.9, where 1 is the maximum; inactive = score below 0.9.

For orientation: AC50 means the midpoint of the concentration-response curve, whichever way the signal moves.

Read-out in this experiment: succinate dehydrogenase complex iron sulfur subunit B (SDHB), SDHB (gene 6390)
Briefly: LTEA_HepaRG_SDHB: Life Technologies and Expression Analysis (LTEA) Assay for succinate dehydrogenase complex iron sulfur subunit B (SDHB) using HepaRG (AID 2283528). The note with it: mRNA level, 48 h; actives raise or lower the signal. As for the experimental part: LTEA_HepaRG is a cell based, multiplexed-readout assay that uses HepaRG, a human liver cell line, with measurements taken at 48 hours after chemical dosing on a 96-well plate.LTEA_HepaRG_SDHB is one of 102 assay component(s) measured in the LTEA HepaRG cell culture assay. It is a marker of Cell proliferation, survival, death.Data from the assay component LTEA_HepaRG_SDHB was analyzed into 1 endpoint. This assay endpoint, LTEA_HepaRG_SDHB, was analyzed with bidirectional fitting relative to DMSO as the negative control and baseline of activity. Using a type of inducible reporter, measures of mRNA induction for gain or loss-of-signal activity can be used to understand regulation of transcription factor activity. To generalize the intended target to other relatable targets, this assay endpoint is annotated to the oxidoreductase intended target family, where the subfamily is ubiquinone.
A total of 1060 chemcials from the ToxCast library were tested in eight-point concentration-response experiments. Cell culture and cytotoxicity assays were conducted at Thermo Fisher Scientific's Custom Services facility (Madison, WI). A single lot of human HepaRG cells (Thermo Fisher Scientific, Frederick, MD) was used for the cell culture experiments. 96-well format collagen type I coated plates of human HepaRG cells were prepared using established methods. Briefly, cryopreserved HepaRG cells were thawed, plated at a density of approximately 100,000 cells/well in HepaRG Thaw, Plate, and General Purpose media (HPRG770, Thermo Fisher Scientific), and incubated for 48 hours. 0.5% DMSO was selected as vehicle control to balance the requisite need of DMSO in HepaRG cultures to maintain differentiation (for example, baseline metabolism, proportions of hepatocytes vs. cholangiocytes), while enabling further hepatic receptor pathway activation (for example, PXR and CAR) in response to chemical exposure. 48 hours after plating, the culture medium was replaced with HepaRG Serum-Free Incudtion Media. Cells were exposed to each test chemical in duplicate and maintained in CO2 incubators for another 48 hours. Chemical plates were thawed to room temperature and 200x concentrations of treatment groups were prepared. 8-point conentration-reponse curves were made with the highest exposure at 100 uM, followed by half-log dilutions, all in 0.5% DMSO. Each test plate contained variouse controls, induction positive controls (1mM phenobarbital), cytotoxicity positive controls ([…] aflatoxin B1), vehicle controls (0.5% DMSO), and total lysis controls (0.5% DMSO). Cell morphology images were taken using an Essen IncuCyte FLR automated microscope, with six 96-well plates imaged in about 24 minutes. Images were captured and exported and JPEG files. Spent culture media was transfered to black-well plates for the LDH assay, and remaining media was sorted at -80 C for later use. Cells were treated with RLT buffer and frozen until shipped for gene expression analysis. Total RNA was isolated from the cell suspension in 75 uL of Buffer RLT (Qiagen, Germantown, MD 20874) by Quintiles/Expression Analysis (Durham, NC) using a custom isolation procedure. Total RNA from each plate well was transferred to a preamplification plate. Fluidigm's 96.96 Dynamic ArrayTM (Fluidigm, Amsterdam, the Netherlands) technology was used for gene expression analyses by quantitative reverse transcription polymerase chain reaction (qRT-PCR, performed by Quintiles/Expression Analysis, Durham, NC)89. Standard TaqManTM Assays (Applied Biosystems/ThermoFisher Scientific, Foster City, CA) were used to assess the expression of 93 genes selected based on their selectivity and sensitivity to important hepatic receptors known to be modulated by environmental chemicals; importance in human hepatocyte functionality; and hepatotoxicity. […]
Turning to `Clc1ccc(C(c2ccc(Cl)cc2)C(Cl)(Cl)Cl)cc1`, the AC50 was 17 µM (active). With `N#CC(Br)Br`, the call was inactive. Still for that read-out and setting: to `O=C(Nc1ccccc1)c1ccccc1I` belongs “inactive”; to `COC(=O)c1ccccc1N`, “inactive”. On the same count and under the same terms, to `CCCCOC(=O)c1ccccc1C(=O)OCc1ccccc1` belongs “inactive”; to `CCCCC(CC)COC(=O)c1ccc(C(=O)OCC(CC)CCCC)c(C(=O)OCC(CC)CCCC)c1` (stereo not given), “inactive”. Still for that read-out and setting: to `N#CC(Br)(Br)C(N)=O` belongs “inactive”. On to `Nc1ccc(Cl)cc1N`, for which the half-maximal activity concentration (AC50) was 21.6 µM (active).

`[As]#[In]`: the compound was called inactive.

`Cc1ccc(N=C=O)cc1N=C=O`: the compound was called inactive. Still for that read-out and setting: to `CN(C)c1ccc(C(=O)c2ccc(N(C)C)cc2)cc1` belongs “inactive”; to `O=C1CCCO1`, “inactive”; to `Clc1ccccc1Cl`, “inactive”. The same measure, in the same setting: to `c1ccc(C2CO2)cc1` (stereo not given) belongs “inactive”; to `OCCCl`, “inactive”; to `CCOc1cccc(C2(N3CCN(c4ccccc4)CC3)CCC(C)CC2)c1` (stereo not given), “inactive”. Same read-out and setting: to `c1ccc2c(c1)oc1ccccc12` belongs “inactive”. Take `CC(C)(C)C(O)(CCc1ccc(Cl)cc1)Cn1cncn1` (stereo not given): the result was inactive. On the same count and under the same terms, to `Cc1cccc(N)c1N` belongs “inactive”.

Turning to `COc1cc(C=O)cc2c1[C@H](COC(N)=O)[C@]1(OC(C)=O)ON2C[C@H]2[C@@H]1N2C(C)=O`, the AC50 is 93.4 µM (active). Turning to `O=P(OCCCl)(OCCCl)OCCCl`, the outcome was inactive.

Turning to `CCC[CH2][Sn]([Cl])([CH2]CCC)[CH2]CCC`, the AC50 is 50 µM (active). For `CC(O)CCO` (stereo not given), the compound was called inactive. As to `[Cl-].[Cl-].[Hg+2]`, the call was inactive. On to `Nc1ccc(N=Nc2ccccc2)cc1`, for which the concentration at half-maximal activity (AC50) is 18.8 µM (active). `CC(C)(OOC(C)(C)c1ccccc1)c1ccccc1`: the result was inactive.

For `CO[C@@H]1[C@H](OC(=O)NC(=O)CCl)CC[C@]2(CO2)[C@H]1[C@@]1(C)O[C@@H]1CC=C(C)C`, the compound was classed as inactive.

For `Cc1ccc([N+](=O)[O-])cc1`, the compound was called inactive.

With `CCC(C)c1ccc(O)cc1` (stereo not given), the outcome was inactive. Consider `CC(C)(C)OOC(=O)c1ccccc1`, for which the outcome was inactive.

As for `CN(C)c1ccccc1`, the call was inactive. Same read-out and setting: to `C[C@]12C=CC3=C4CCC(=O)C=C4CC[C@H]3[C@@H]1CC[C@@H]2O` belongs “inactive”. With `c1ccc(NNc2ccccc2)cc1`, the call was inactive. Take `OCCCBr`: the result was inactive. Turning to `COP(=S)(OC)SCN1C(=O)c2ccccc2C1=O`, the result was inactive. Same read-out and setting: to `Clc1ccc(Cl)c(Cl)c1` belongs “inactive”; to `Cc1ccc(N)c(N)c1`, “inactive”. Same read-out and setting: to `C=CCc1ccc2c(c1)OCO2` belongs “inactive”; to `O=[N+]([O-])C(Br)(CO)CO`, “inactive”. Regarding `CN(C)C(=O)Nc1ccc(Cl)cc1`, the compound was called inactive.
